An excerpt weighted towards active compounds, which were near 7.4% of everything screened.
NPC1 prom act: activators of NPC1 promoter | 2.4% of 320,000 active | Potency, µM (top dose mostly 9.22 µM), actives largely listed as activators | Huh7 NPC1 promoter luciferase reporter, 24 h; also: nearly all actives have a fitted effect of over 60% in size
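Huh7 reporter cells (NPC1 promoter driving luciferase) are dosed with compound for 24 h at 37 °C, 5% CO2; luciferase detection reagent is then added and luminescence measured after 10 min at ambient temperature.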
ELG1 genotox: inducers of genotoxicity in HEK293T ELG1-luciferase cells. 1.3% of 330,000 active. Potency, µM (doses to about 46 µM), most hits filed as activators. HEK293T ELG1-luciferase reporter, luminescence, 16 h; also: nearly all actives have a fitted effect of over 60% in size
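Step 1: seed 2,000 HEK293T ELG1-luciferase cells per well. Step 2: add compound or DMSO, incubate 16 hr at 37 °C. Step 3: ONE-Glo, 30 min at room temperature, read luminescence.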
FLuc modulator: inhibits or activates purified firefly luciferase, miR-21 counter-screen; P08659; purified FLuc, Km substrates, luminescence inhibition; Potency, µM (doses to about 57.5 µM), usual class: inhibitors; 6.9% of 360,000 active; also: nearly all actives have a fitted effect of over 55% in size
Target sequence (P08659 whole entry, looked up): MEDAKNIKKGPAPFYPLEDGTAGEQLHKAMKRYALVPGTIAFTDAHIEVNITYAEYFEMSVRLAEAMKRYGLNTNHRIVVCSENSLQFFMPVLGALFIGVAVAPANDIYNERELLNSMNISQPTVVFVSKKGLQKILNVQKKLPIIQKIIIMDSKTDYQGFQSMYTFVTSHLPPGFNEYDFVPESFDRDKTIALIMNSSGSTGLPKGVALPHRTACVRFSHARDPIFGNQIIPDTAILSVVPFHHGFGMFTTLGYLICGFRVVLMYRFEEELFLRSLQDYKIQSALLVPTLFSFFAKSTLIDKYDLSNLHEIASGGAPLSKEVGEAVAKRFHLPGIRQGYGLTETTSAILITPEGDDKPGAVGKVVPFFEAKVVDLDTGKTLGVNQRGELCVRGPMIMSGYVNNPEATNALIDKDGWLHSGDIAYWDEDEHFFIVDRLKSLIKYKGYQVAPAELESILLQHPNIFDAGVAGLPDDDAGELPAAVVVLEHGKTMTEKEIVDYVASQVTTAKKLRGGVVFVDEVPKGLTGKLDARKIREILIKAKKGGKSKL
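Purified P. pyralis luciferase, 10 nM final, with Km-level 10 uM D-luciferin and 10 uM ATP in 50 mM Tris acetate pH 7.5, 10 mM Mg acetate, 0.01% Tween-20, 0.05% BSA; 6-point qHTS titration about 60 µM downward; luminescence read.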
Rab9 prom act: activators of Rab9 promoter. Huh7 Rab9 promoter-luciferase reporter, luminescence, 24 h. Potency, µM (doses to about 9.22 µM), actives largely listed as activators. 2.8% of 320,000 active; also: nearly all actives have a fitted effect of over 60% in size
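Luciferase signal after 10 min detection reagent at ambient indicates Rab9 promoter upregulation; stably transfected Huh7 cells were treated 24 h with compound in DMSO at 37 °C, 5% CO2.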
SMN2 splice up: enhancers of SMN2 splice variant expression. HEK293 SMN2-luciferase splicing reporter, luminescence, 30-36 h. Potency, µM (doses to about 46.1 µM), hits mostly activators. 2.8% of 210,000 active; also: nearly all actives have a fitted effect of over 55% in size
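HEK293 cells carry an SMN2 minigene-luciferase reporter in which exon 7 inclusion puts luciferase in frame. Cells were seeded at 2000 cells/well, attached for 10-12 hours, then exposed to compounds for 30-36 hours at 37C before ONE-Glo luminescence.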
A number is an active result; i = inactive; ? = inconclusive; nt = not tested or not shown; [ ] = another dose, or the depositor's remark. Calls follow the shape of the dose curve; as a rule, active = well fitted curve in the direction sought with a large enough effect; inconclusive = small, poorly fitted or top-dose-only effect, or another doubt; inactive = no such curve, though single readings can be large; an effect the other way counts as inactive or inconclusive.

SMILES	NPC1 prom act	ELG1 genotox	FLuc modulator	Rab9 prom act	SMN2 splice up
Cc1ccc(-c2nn(Cc3ccccc3)cc2C(=O)N2CCN(c3ccccn3)CC2)cc1	i	i	i	i	nt
Cc1cc(NC(=O)CSc2nc3c(C)ccc(C)c3cc2C#N)no1	i	i	i	i	nt
Cc1ccc(/C(N)=N/OC(=O)c2ccco2)cc1	4µM	?	2.4µM	2.5µM	11µM
O=C(c1ccco1)N1CCC2(CC1)CN(c1ccccn1)C2	nt	nt	nt	nt	i
CCOc1ccccc1NC(=O)Cn1c(=O)n(CC(=O)NCc2ccccc2Cl)c(=O)c2sccc21	nt	nt	i	nt	i
NC(=O)c1ccc(N=Nc2c(O)c3ccccc3[nH]c2=O)cc1	i	i	?	i	nt
COc1ccc2c(c1)C(=O)CC(c1ccc3c(c1)OCCO3)O2 (configuration not stated)	?	i	21µM	?	nt
O=C(O)c1cccc(Nc2ncnc3sccc23)c1	i	i	7.6µM	i	i
COc1ccc(-c2cc(C(=O)c3c(N)n(C)c(=O)n(C)c3=O)c3ccccc3n2)cc1	?	?	0.38µM	?	nt
OCC(O)C(O)C(O)C(O)C(O)CO (configuration not stated)	nt	nt	nt	nt	i
CCCC(=O)Nc1sc2c(c1C#N)CCCCC2	3.16µM	?	9.53µM	2.82µM	11.2µM
CC(C)(C)c1ccc(OCCn2ccccc2=O)cc1	1.4µM	4.6µM	5.4µM	1.1µM	11µM
O=C(CC1NCCNC1=O)Nc1cccc(F)c1 (configuration not stated)	nt	nt	i	nt	i
S=C(S)NCCN1CCNCC1	nt	nt	nt	nt	i[9.22 µM]
CCN1CCN(C(=O)Nc2ccc(Cc3ccc(NC(=O)N4CCN(CC)CC4)cc3)cc2)CC1	i	i	13µM	i	i
Cc1ccccc1Cn1nnc(C(=O)Nc2ccc3c(c2)OCCO3)c1N	2.82µM	i	3.01µM	1.78µM	nt
COc1cccc(/C=C/C(=O)c2cccc([N+](=O)[O-])c2)c1OC	i	?	11µM	i	i
COc1ccc(C(=O)COC(=O)c2ccn(C)n2)cc1	3.5µM	?	17µM	?	nt
CCCCCC/C(C)=C1/SC(=S)NC1=O	i	i	i	i	i
O=C(c1cn(-c2ccccc2)nc1-c1cccs1)N1CCN(c2ccc(F)cc2)CC1	i	i	13µM	i	nt
CN(Cc1ccccc1)C(=O)C1CCN(S(=O)(=O)c2ccc3c(c2)oc(=O)n3C)CC1	nt	nt	i	nt	i
CCOc1ccc(Oc2nc(NCC(C)C)nc(OC)n2)nn1	i	?	i	i	i
Cc1ccc2nc(C)c(C(=O)N/N=C/c3ccco3)cc2c1	i	i	?	i	i
COC(=O)c1ccc(/C=C/C(=O)c2ccc(OC)cc2)cc1	?	i	11µM	i	i
Cc1cc(C(=O)Nc2nc3ccc(S(C)(=O)=O)cc3s2)c(C)o1	?	8.2µM	0.85µM	3.2µM	5.6µM
SMILES	NPC1 prom act	ELG1 genotox	FLuc modulator	Rab9 prom act	SMN2 splice up
CC(C)N1CC(O)=C(c2nc3ccccc3[nH]2)C1=N	i	?	19µM	?	i
COC(c1ccccc1)c1nnc(CCC(=O)N(C)CCOc2ccccc2)o1 (configuration not stated)	i	?	27µM	i	i
O=C(Nc1ccc(Cl)cn1)c1ccc2nccnc2c1	1.6µM	?	12µM	?	nt
CCCCN(C)CCCNC(=O)c1ccc2nc(N3CCCCC3)sc2c1	nt	nt	i	nt	i
O=c1cc(-c2ccccc2Cl)oc2c(Br)ccc(O)c12	?	?	12µM	3.5µM	10µM
COc1ccc(/C(N)=N/OC(=O)c2ccc3c(c2)OCO3)cc1OC	?	?	3µM	?	?
CCCCOc1ccc(-c2ncc(Cl)cn2)cc1	2.51µM	12.6µM	2.69µM	1.78µM	12.6µM
CC(=O)Nc1ccc(NC(=O)c2sc3nc4n(c(=O)c3c2C)CCCCC4)cc1	i	i	i	i	i
CC(C)(C)c1ccc(SCCc2cccnc2)cc1	2µM	?	5.4µM	3.5µM	nt
COc1ccc(OCC(=O)NC(Cc2c[nH]c3ccccc23)C(=O)O)cc1 (configuration not stated)	nt	nt	i	nt	i
Cc1cccc(CNc2ncnc3ccc(-c4c(C)noc4C)cc23)c1	nt	nt	nt	nt	5.62µM
CCN1CCN(C(=O)Cn2ncc3c4ccccc4n(Cc4ccccc4F)c3c2=O)CC1	nt	nt	i	nt	i
Cc1ccc(C(=O)CSc2ccccn2)cc1	?	?	6.7µM	3.5µM	?
Cc1cc(NC2CCCCC2)nc(-n2nc(C)cc2C)n1	i	nt	nt	i	nt
O=C(ON=C1CCN(S(=O)(=O)c2ccccc2)CC1)c1ccc(F)cc1	i	i	i	i	i
CC(=O)Oc1ccc(C(=O)Nc2ccccc2C(=O)Nc2ccc(C(=O)O)cc2)cc1	i	i	2.4µM	i	nt
O=C1C(c2cc(=O)c3ccccc3[nH]2)=C(O)c2ccccc21	1.6µM	8.2µM	0.76µM	2.2µM	1µM
COc1cc(/C=C2\C(=O)N(CCC#N)N=C2C)ccc1OCC(=O)Nc1ccccc1	i	?	11µM	i	i
CCCOC(=O)c1ccc(NC(=O)/C=C/c2cccs2)cc1	i	i	23.9µM	i	i
O=C1CCN(CCc2ccccc2)CCN1[C@H](CSc1ccc(Br)cc1)c1ccccc1	i	i	?	i	nt
COC(=O)C1=C(C(=O)OC)[C@@H]2N(Cc3ccccc3)c3ccccc3[C@@]23C[C@@H](C(=O)OC)N(S(=O)(=O)c2ccc(Br)cc2)C3=N1	nt	nt	nt	nt	i[9.22 µM]
N#Cc1cccc(NC(=O)N2CC[C@@]3(CCCN(C(=O)c4cccc(F)c4)C3)C2)c1	nt	nt	nt	nt	i
Cc1ccccc1-c1cc(-c2ccccc2O)n[nH]1	i	?	?	3.2µM	25µM
O=C(CNC(=O)c1cccs1)N/N=C/c1c(F)cccc1Cl	i	?	21µM	i	nt
O=C(O)CCN1C(=O)/C(=C\c2cccc(Oc3ccccc3)c2)SC1=S	i	i	24µM	i	nt
SMILES	NPC1 prom act	ELG1 genotox	FLuc modulator	Rab9 prom act	SMN2 splice up
Cc1ccc(NC(=O)c2ccc(S(=O)(=O)N3CCC(C)CC3)cc2)nc1	i	18µM	?	i	nt
COc1ccc(CCNC(=O)CSc2ccc(-c3ccccc3)nn2)cc1	i	i	i	i	i
Cc1c(C(=O)OC2CCCCC2)[nH]c2c1C(=O)CC(c1ccc(C(C)(C)C)cc1)C2 (configuration not stated)	nt	nt	i	nt	i
CC1=NN(c2nc3ccccc3[nH]2)C(=O)C1Cc1ccccc1 (configuration not stated)	i	i	?	i	nt
COC(=O)c1ccc2c(=O)n(CCCCCC(=O)N3CCN(c4cc(C)ccc4C)CC3)c(=O)[nH]c2c1	nt	nt	i	nt	nt
Cc1ccc(-n2c(=O)c3c(C)c(C(=O)N(C)C)sc3n(CC(=O)C(C)(C)C)c2=O)cc1C	nt	nt	i	nt	nt
O=C(NCc1cccc(Cl)c1)c1ccc2c(c1)OCCO2	i	i	?	i	nt
COCCn1c(C)cc(C(=O)COC(=O)c2ccc(S(=O)(=O)N(C)C)cc2)c1C	nt	i	nt	nt	nt
CC(C)(C)C1CCC(=NOC(=O)c2ccc(F)cc2)CC1 (configuration not stated)	i	i	19µM	i	i
Fc1ccc(Nc2ccc(-c3ccc(F)cc3)nn2)cc1	?	i	5.4µM	3.2µM	nt
Cc1ccc(CNC(=O)C2CCN(S(=O)(=O)c3ccc4c(c3)oc(=O)n4C)CC2)cc1	nt	nt	i	nt	i
Cc1ccccc1CCNC(=O)c1cc2ccccn2n1	nt	nt	11µM	nt	nt

From PubChem BioAssay
